Sampled rows, rich in hits. Any-hit rate of the full collection: about 2.4%.
D2 PAM-1: potentiates the human D2 dopamine receptor allosterically; P14416; DiscoveRx D2 beta-arrestin cells, luminescence, 90 min; 100% = 57 uM dopamine signal; 360,000 tested, 0.23% active; potentiation, % (concentration not given with the values); in the data active = potentiation above about 50%; inconclusive = mostly about 30% to 49%
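PathHunter D2 cells, attached overnight at 37 deg C, received compound in DMSO plus dopamine at EC20 (50 nM final) for 90 min at 37 deg C. Beta-arrestin recruitment was read as luminescence after 1 h with detection reagent at ambient temperature.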
D2 PAM-2: positive allosteric modulators of human D2 dopamine receptor; potentiation, % at 10 µM; AID 485347; HEK293 T-REx D2, calcium flux, EC20 dopamine potentiation; 340,000 tested, 0.34% active; P14416;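 active = potentiation over 3 SD above the plate norm, cut at about 30% in these data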; also: 0% is about no effect
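Calcium flux readout, no-wash dye, 1 read/s. Inducible HEK293 Trex D2 line, overnight 30 C. Compound alone 180 s (agonist flags), then EC20 dopamine, another 180 s to score potentiation.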
D2 ag-1: agonists of human D2 dopamine receptor | activation, % at 2 µM | HEK293 T-REx D2 cells, calcium flux agonist mode | P14416 | 340,000 tested, 0.53% active;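 active = activation over 3 SD above normal in the single-dose calcium agonist read, cut at about 30% in these data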; also: 0% is about no effect
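In this primary screen, compounds producing a positive calcium signal within 180 s of addition to tetracycline-induced, force-coupled HEK293 Trex D2 cells are flagged; cells are dye-loaded with a no-wash calcium kit beforehand.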
D2 antagonist: antagonizes the human D2 dopamine receptor. HEK293 TREx D2 cells, calcium flux, dopamine EC80. inhibition, % at 10 µM. 340,000 tested, 2% active; in the data active = inhibition above about 30%; inactive = below that, where a call was filed; also: 0% is about no effect
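Antagonism is scored as inhibition of an EC80 dopamine-evoked calcium signal in a force-coupled, tetracycline-inducible HEK293 T-REx D2 line, with compound present 180 s before agonist.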
D2 ag-2: human D2 receptor agonism in beta-arrestin assay | DiscoveRx PathHunter D2 beta-arrestin, luminescence, 90 min; 100% = 57 uM dopamine signal | P14416 | 360,000 tested, 0.084% active | AID 624465 | activation, % (test concentration not listed); in the data active = activation above about 40%; inconclusive = between about 15% and that limit
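DiscoveRx PathHunter D2 beta-arrestin cells (2,100/well) attached overnight, then compound-stimulated 90 min at 37 C in HBSS/10 mM HEPES/0.1% Tween-20 buffer; beta-galactosidase complementation read by luminescence after 1 h at ambient temperature. Dopamine 57 uM final (EC100) as control.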
D3 arrestin ag: confirmation of human D3 dopamine receptor agonists, beta-arrestin | AID 720506 | shares compounds with D2 ag-1 | 2,300 tested, 4% active | Potency, µM (doses to about 76.9 µM), for the others: at the top dose activation, actives largely listed as activators | DiscoveRx D3 beta-arrestin cells, luminescence, 90 min;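 also: potency is read from the fitted curve at half-maximal effect; 100% = dopamine control response; nearly all actives have a fitted effect of over 70% in size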
Target sequence (P35462 whole entry, looked up): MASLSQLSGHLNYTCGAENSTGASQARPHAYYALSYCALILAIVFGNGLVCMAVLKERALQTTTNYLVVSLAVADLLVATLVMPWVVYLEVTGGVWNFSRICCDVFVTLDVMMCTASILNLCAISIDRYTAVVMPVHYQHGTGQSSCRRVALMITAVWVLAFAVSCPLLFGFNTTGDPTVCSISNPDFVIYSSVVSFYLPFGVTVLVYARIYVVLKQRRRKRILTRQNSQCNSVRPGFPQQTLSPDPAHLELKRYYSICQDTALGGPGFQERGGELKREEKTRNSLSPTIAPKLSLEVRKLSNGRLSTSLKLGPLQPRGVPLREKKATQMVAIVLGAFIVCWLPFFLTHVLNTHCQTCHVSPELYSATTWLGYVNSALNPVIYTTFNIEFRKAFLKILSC
D2 ag-3: activates human D2 dopamine receptor in D3 counterscreen. shares compounds with D2 ag-1. DiscoveRx PathHunter D2 beta-arrestin, luminescence, 90 min; response scale: percent relative to full dopamine signal. Potency, µM (highest dose often 76.9 µM), for inactives: at the highest dose activation, actives largely listed as activators. 2,300 tested, 5.9% active. AID 720507; also: potency is read from the fitted curve at half-maximal effect; % of control where 0% means no effect; nearly all actives have a fitted effect of over 70% in size
Starred values were filed as active, the others as inactive; ? = inconclusive; . = no result given. Unless noted, calls follow the shape of the dose curve; as a rule, active = well fitted activation curve with a large enough effect; inconclusive = small, poorly fitted or top-dose-only effect; inactive = flat fitted curve, though single readings scatter.

SMILES	D2 PAM-1	D2 PAM-2	D2 ag-1	D2 antagonist	D2 ag-2	D3 arrestin ag	D2 ag-3
CC(=O)N1CCc2cc(C(=O)CN3CCN(c4ccccn4)CC3)ccc21	24	-29	87*	93*	?	1.6µM*	1.1µM*
COc1cc2c(C(=O)NCCCN3CCN(c4cccc(Cl)c4)CC3)cn(C)c(=O)c2cc1OC	-31	-26	4	-7	3	.	.
Cc1cccc(N2CCN(Cc3nc(-c4cccc(Cl)c4)oc3C)CC2)n1	-5	-14	34*	9	-4	-4%	12%
CSc1nc2ccc(NC(=O)c3ccc(=O)[nH]c3)cc2s1	-6	-17	49*	-4	5	-7%	1%
COc1cccc(C2NC(=O)c3n[nH]c(-c4cccs4)c32)c1 (stereo not drawn)	.	6	0	.	.	.	.
COc1ccc(Br)cc1CNC(=O)c1cc2n(n1)CCCN(Cc1ccc(C)cc1)C2=O	.	0	2	.	.	.	.
CCN1CCN(CCCNC(=O)CCc2nc(-c3ccc(OC)cc3)no2)CC1	-2	-15	1	-10	-2	.	.
COCCN=c1scc(-c2cccs2)n1/N=C/c1ccc(O)c(O)c1O	76*	-20	78*	73*	94*	25µM*	7.1µM*
O=C(CSc1nc2sc3c(c2c(=O)n1-c1ccccc1)CCCC3)NCc1ccco1	-6	-10	2	-1	2	.	.
COc1ccccc1CNC(=O)COC(=O)CSc1ccc(C)c(C)c1	-12	-5	0	-5	-3	-7%	-5%
O=C(NCCS(=O)(=O)N1CCN(c2ccccc2)CC1)C1CC(=O)N(c2ccccc2)C1 (stereo not drawn)	-3	13	0	-2	0	-5%	-1%
CCN1C(=O)c2ccccc2S(=O)c2ccc(C(=O)NCc3ccccc3OC)cc21 (stereo not drawn)	.	-15	0	.	.	.	.
O=C(Nc1ccccc1)C1COc2ccccc2O1 (stereo not drawn)	-12	-10	0	5	0	.	.
O=C(C[n+]1cc(-c2ccccc2)n2c1CCC2)Nc1nc(-c2ccc(F)cc2)cs1	-20	-23	76*	76*	5	24%	?
CCN(CC)CC(O)Cn1c(-c2ccccc2Cl)nc2ccccc21 (stereo not drawn)	-19	1	45*	-10	-2	3%	-2%
CCN(CC1CCCN(CCc2cccc(F)c2)C1)C(=O)c1ccoc1C (stereo not drawn)	-51	.	.	.	-3	.	.
CCN1C(C(=O)Nc2cc(C)on2)=C(O)c2ccccc2S1(=O)=O	-1	4	38*	14	-2	3%	12%
O=C(Nc1cccc(C(=O)N2CCCCC2)c1)C1CCCCC1	.	.	.	.	-1	.	.
COc1ccc(OC)c(-n2c(CN3CCC(C(N)=O)CC3)nc3ccccc3c2=O)c1	3	-15	57*	5	0	0%	0%
Cc1cc(C)nc(N/N=C/C2=C(N3CCOCC3)C(=C\c3ccc(Cl)cc3)/CC2)n1	2	6	2	6	-8	.	.
CN1C(=O)Cc2cc(S(=O)(=O)Nc3ccc(Cl)cc3)ccc21	-4	23	0	-1	0	.	.
Cc1nnc(N/N=C/c2c(Cl)cccc2Cl)n1N	14	-4	0	4	4	.	.
CC(=O)N1C(O)CC(C)N1c1ccccc1 (stereo not drawn)	8	-3	0	0	2	2%	-3%
Nc1cccc(C#Cc2ccc3c(=O)c4ccccc4oc3c2)c1	-9	7	-1	4	-1	0%	0%
CS(=O)(=O)c1cccc(S(=O)(=O)N2CCCCCC2)c1	-4	-4	1	0	0	.	.
SMILES	D2 PAM-1	D2 PAM-2	D2 ag-1	D2 antagonist	D2 ag-2	D3 arrestin ag	D2 ag-3
CCc1nc2c(OCC(=O)C(C)(C)C)cccn2c1N(C)C(=O)Nc1ccccc1OC	-11	.	.	.	-5	.	.
CCCNC(=O)C(Cc1ccc(Br)cc1)NC(=O)c1ccc(C#N)cc1 (stereo not drawn)	-1	-1	0	19	-2	-8%	-4%
Cc1nnc(SCC(=O)NCc2ccco2)n1Cc1ccccc1	-15	.	.	.	-1	.	.
COc1ccccc1N(CC(=O)Nc1ccc2c(c1)OCO2)S(=O)(=O)c1ccc(C)cc1	.	0	-2	.	.	.	.
CN1CCc2c(sc(/N=C/c3cc(C(C)(C)C)ccc3O)c2C#N)C1	27	-23	92*	90*	43*	20%	?
Cc1n[nH]c(C)c1S(=O)(=O)N1CCC(C(=O)N2CCn3c2nc2ccccc23)CC1	-34	-8	48*	39*	-7	-29%	-12%
COc1ccc(NC(=S)N2CCN(c3ccccn3)CC2)cc1	-2	-13	14	-11	-2	.	.
CC(CCc1ccccc1)NCc1cccc2ccccc12 (stereo not drawn)	-78	-27	57*	32*	2	16%	14%
O=C(NCC1CCCO1)C(=O)NCC(c1ccco1)N1CCN(c2ccccc2F)CC1 (stereo not drawn)	6	-11	58*	48*	10	32µM*	?
COc1cc2c(cc1OC)C1CC(=O)C(CC(C)C)CN1CC2 (stereo not drawn)	-30	-20	48*	21	7	-10%	13%
CCOC(=O)c1c(N)n(-c2ccc(CC)cc2)c2nc3ccccc3nc12	.	1	-2	.	.	.	.
COc1ccc(CN2CCN(C(=O)CC(C)C)CC2)cc1	-8	-4	38*	23	-2	-2%	3%
COc1ccc2c(c1)c1nc3ccccc3nc1n2CCCN1C(=O)c2ccccc2C1=O	-7	13	1	0	0	.	.
O=C(NCCCN1CCN(c2cccc(Cl)c2)CC1)c1nc(-c2ccncc2)no1	-15	-36	69*	82*	9	4%	21%
Cc1[nH]c2ccc(F)cc2c1CCN(Cc1cccnc1)C(=S)Nc1ccccc1	-9	-8	0	11	-5	.	.
Cc1ccc(CNC(=O)C2(C)CCN2C(=O)Cc2ccc(C(C)(C)C)cc2)cc1 (stereo not drawn)	-4	.	.	.	-5	.	.
CCOC(=O)Cn1ccc(NC(=O)c2ccc3c(c2)OCO3)n1	-4	0	-1	-18	-2	.	.
COCCCNC(=O)C(C)n1c2ccccc2c2cnn(C)c(=O)c21 (stereo not drawn)	.	4	0	.	.	.	.
CC(OC(=O)c1nc(Cl)ccc1Cl)C(=O)NC1CCCCC1C (stereo not drawn)	-5	-7	0	6	15	-4%	-1%
